Consider one sequence from publication PMC7862700, “An all-to-all approach to the identification of sequence-specific readers for epigenetic DNA modifications on cytosine”.

Test in all cases: DAPPL (digital affinity profiling via proximity ligation, sequencing); 10 mM Tris-HCl pH 7.5, 50 mM NaCl, 1 mM DTT, 4% glycerol, room temperature, 30 min; GST-TFs on glutathione beads, 16-mer random dsDNA library, 0.1% formaldehyde crosslink after washing; high values mean tight binding
One assay deals with T1, FEV (Homo sapiens, UniProt Q99581 1-238).
T1 sequence: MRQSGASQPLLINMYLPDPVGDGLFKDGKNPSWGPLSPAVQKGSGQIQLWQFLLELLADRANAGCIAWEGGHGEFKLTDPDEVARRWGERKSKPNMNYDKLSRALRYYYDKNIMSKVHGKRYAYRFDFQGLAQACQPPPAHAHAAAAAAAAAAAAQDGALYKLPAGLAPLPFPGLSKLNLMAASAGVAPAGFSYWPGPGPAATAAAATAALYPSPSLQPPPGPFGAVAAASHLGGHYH
To be noted: protein: recombinant; tags: N-terminal GST; dsDNA, one strand shown. A digest of the protocol:
(§1)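 A tag-only sample was pooled with DNA-barcoded human transcription factors that had been expressed in yeast as GST fusions and captured on glutathione beads. The pools were incubated for 30 min at room temperature with 200 nmole of a random double-stranded 16-mer DNA library in Tris/NaCl/DTT/glycerol buffer, then washed, crosslinked with 0.1% formaldehyde, proximity-ligated (BsaI/T4 ligase, 1 h, 37 °C), PCR-amplified and sequenced on an Illumina NextSeq500. Binding signal is each hexamer's read frequency for a factor divided by its frequency for the tag-only sample.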

For a further assay, the target named is ETV5 (Homo sapiens, UniProt P41161 1-510). To be noted: protein: recombinant; tags: N-terminal GST; dsDNA, one strand shown. The method in brief: as §1
ETV5, sequence (P41161 whole entry): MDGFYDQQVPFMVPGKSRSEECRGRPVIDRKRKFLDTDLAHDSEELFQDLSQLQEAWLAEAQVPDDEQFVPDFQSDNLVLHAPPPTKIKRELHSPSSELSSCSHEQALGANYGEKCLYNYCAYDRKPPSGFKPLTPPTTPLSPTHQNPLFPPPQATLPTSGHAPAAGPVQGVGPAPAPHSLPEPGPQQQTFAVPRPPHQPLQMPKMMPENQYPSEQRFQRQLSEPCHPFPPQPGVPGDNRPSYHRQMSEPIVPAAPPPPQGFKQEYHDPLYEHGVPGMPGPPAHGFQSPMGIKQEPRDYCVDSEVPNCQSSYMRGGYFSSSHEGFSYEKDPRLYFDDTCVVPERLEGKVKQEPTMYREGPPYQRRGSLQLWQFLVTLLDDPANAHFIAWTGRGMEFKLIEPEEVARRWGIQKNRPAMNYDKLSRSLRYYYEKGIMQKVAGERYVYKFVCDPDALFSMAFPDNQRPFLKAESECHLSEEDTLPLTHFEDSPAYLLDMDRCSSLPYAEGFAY
The target of another assay is HSF1 (Homo sapiens, UniProt Q00613 1-529). The note with it: protein: recombinant; tags: N-terminal GST; chain copies: 3; dsDNA, one strand shown. A digest of the protocol: as §1
HSF1, sequence (Q00613 whole entry): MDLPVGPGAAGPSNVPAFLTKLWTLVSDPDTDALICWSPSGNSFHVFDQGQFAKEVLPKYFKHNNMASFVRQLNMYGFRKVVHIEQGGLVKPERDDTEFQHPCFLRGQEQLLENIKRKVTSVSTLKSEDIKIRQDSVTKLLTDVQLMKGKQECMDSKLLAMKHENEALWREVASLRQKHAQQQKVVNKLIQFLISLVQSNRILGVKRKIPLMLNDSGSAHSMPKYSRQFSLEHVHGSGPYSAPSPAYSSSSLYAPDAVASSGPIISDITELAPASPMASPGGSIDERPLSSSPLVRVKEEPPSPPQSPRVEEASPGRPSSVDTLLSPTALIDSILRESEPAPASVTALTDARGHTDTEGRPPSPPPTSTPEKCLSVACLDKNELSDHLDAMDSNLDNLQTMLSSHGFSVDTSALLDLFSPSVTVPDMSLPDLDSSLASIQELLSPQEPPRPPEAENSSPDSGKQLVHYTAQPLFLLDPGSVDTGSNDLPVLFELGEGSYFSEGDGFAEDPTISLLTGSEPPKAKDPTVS
In the next assay the target is T2, SPIC (Homo sapiens, UniProt Q8N5J4 1-248).
T2 sequence: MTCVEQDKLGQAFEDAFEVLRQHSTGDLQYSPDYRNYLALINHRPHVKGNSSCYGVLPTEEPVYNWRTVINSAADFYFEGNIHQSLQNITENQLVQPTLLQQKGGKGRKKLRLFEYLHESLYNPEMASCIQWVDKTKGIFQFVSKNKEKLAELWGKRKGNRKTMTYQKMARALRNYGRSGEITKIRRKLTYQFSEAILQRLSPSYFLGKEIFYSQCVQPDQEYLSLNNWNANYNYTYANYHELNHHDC
To be noted: protein: recombinant; tags: N-terminal GST; dsDNA, one strand shown. A digest of the protocol:
as §1

The target of a further assay is ELF4 (Homo sapiens, UniProt Q99607 1-663). The note with it: protein: recombinant; tags: N-terminal GST; dsDNA, one strand shown. A digest of the protocol:
as §1

The target of another assay is T3, ELK4 (Homo sapiens, UniProt P28324-2 1-405).
T3 sequence: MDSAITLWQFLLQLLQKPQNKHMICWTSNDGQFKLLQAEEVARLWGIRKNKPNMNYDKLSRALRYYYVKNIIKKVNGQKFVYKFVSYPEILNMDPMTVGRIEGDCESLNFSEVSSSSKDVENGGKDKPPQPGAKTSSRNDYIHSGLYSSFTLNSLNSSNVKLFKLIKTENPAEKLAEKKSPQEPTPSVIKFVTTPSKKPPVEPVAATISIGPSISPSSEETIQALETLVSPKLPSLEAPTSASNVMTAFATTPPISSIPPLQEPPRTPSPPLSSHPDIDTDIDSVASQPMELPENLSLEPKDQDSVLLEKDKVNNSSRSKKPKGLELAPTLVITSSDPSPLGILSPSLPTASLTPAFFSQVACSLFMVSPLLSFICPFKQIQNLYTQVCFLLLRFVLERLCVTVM
To be noted: protein: recombinant; tags: N-terminal GST; dsDNA, one strand shown. A digest of the protocol:
as §1

The target of another assay is T4, ETV2 (Homo sapiens, UniProt O00321 1-342).
T4 sequence: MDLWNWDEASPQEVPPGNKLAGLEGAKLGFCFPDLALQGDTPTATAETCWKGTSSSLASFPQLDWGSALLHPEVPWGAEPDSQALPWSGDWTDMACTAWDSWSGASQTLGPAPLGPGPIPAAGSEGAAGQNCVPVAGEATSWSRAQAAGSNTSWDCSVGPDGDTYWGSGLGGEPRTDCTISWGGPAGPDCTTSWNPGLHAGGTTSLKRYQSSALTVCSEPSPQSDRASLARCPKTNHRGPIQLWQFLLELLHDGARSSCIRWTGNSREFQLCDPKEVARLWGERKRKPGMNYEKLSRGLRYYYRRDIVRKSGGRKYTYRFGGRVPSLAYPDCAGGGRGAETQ
The note with it: protein: recombinant; tags: N-terminal GST; dsDNA, one strand shown. A digest of the protocol: as §1

The next assay has as its target T5, ELF3 (Homo sapiens, UniProt P78545 1-371).
T5 sequence: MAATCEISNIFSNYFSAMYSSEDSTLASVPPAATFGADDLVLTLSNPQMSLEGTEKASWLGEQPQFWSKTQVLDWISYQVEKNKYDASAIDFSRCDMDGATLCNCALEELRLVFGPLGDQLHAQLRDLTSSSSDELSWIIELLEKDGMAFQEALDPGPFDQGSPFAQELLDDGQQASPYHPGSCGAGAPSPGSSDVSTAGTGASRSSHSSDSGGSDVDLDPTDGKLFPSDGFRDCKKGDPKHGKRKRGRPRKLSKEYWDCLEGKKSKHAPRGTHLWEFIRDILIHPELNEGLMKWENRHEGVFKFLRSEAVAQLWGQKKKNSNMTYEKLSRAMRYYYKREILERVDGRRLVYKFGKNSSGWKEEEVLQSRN
To be noted: protein: recombinant; tags: N-terminal GST; dsDNA, one strand shown. The method in brief:
as §1

The target in another assay is CRX (Homo sapiens, UniProt O43186 1-299). The note with it: protein: recombinant; tags: N-terminal GST; dsDNA, one strand shown. The method in brief:
as §1

In the next assay the target is ETV1 (Homo sapiens, UniProt P50549 1-477). To be noted: protein: recombinant; tags: N-terminal GST; dsDNA, one strand shown. A digest of the protocol: as §1
ETV1, sequence (P50549 whole entry): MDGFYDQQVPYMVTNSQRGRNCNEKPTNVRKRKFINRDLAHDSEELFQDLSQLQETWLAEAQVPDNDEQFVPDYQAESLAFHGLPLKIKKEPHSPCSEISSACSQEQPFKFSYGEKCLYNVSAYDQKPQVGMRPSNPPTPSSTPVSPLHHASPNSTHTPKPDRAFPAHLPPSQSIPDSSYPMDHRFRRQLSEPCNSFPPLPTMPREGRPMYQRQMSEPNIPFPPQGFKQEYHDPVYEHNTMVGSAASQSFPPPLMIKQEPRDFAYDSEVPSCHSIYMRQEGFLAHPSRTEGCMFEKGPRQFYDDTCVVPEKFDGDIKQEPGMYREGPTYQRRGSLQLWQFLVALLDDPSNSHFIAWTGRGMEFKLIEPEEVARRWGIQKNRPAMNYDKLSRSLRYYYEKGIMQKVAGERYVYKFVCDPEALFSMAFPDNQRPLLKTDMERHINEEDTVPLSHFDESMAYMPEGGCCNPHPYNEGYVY
For a further assay, the target named is T6, ERF (Homo sapiens, UniProt P50548 1-548).
T6 sequence: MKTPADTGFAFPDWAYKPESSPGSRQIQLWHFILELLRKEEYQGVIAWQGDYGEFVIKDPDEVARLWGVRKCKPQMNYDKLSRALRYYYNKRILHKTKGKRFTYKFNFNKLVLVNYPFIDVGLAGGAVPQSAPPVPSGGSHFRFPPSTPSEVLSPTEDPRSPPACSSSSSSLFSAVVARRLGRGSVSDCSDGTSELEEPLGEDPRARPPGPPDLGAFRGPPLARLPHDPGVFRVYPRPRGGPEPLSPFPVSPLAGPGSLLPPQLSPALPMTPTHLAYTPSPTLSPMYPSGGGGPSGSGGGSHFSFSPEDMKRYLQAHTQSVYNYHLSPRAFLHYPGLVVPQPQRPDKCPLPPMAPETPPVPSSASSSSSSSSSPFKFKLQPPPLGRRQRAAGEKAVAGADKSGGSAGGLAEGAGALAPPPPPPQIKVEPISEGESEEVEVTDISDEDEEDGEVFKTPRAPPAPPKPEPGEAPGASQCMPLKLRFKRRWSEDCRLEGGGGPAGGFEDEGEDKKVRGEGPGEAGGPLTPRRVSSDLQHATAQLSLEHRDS
The note with it: protein: recombinant; tags: N-terminal GST; dsDNA, one strand shown. The method in brief: as §1

In the next assay the target is T7, ETV3L (Homo sapiens, UniProt Q6ZN32 1-361).
T7 sequence: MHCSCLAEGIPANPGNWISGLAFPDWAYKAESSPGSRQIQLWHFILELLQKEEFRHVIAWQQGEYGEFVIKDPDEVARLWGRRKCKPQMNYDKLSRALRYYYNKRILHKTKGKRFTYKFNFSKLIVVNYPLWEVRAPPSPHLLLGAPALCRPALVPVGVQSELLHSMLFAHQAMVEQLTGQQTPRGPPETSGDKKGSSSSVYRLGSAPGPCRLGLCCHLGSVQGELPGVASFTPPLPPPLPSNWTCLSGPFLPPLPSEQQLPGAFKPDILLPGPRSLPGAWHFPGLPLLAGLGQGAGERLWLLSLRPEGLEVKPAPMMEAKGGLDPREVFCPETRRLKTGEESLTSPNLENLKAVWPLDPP
The note with it: protein: recombinant; tags: N-terminal GST; dsDNA, one strand shown. The method in brief: as §1

The target in the next assay is T8, ETS2 (Homo sapiens, UniProt P15036 1-469).
T8 sequence: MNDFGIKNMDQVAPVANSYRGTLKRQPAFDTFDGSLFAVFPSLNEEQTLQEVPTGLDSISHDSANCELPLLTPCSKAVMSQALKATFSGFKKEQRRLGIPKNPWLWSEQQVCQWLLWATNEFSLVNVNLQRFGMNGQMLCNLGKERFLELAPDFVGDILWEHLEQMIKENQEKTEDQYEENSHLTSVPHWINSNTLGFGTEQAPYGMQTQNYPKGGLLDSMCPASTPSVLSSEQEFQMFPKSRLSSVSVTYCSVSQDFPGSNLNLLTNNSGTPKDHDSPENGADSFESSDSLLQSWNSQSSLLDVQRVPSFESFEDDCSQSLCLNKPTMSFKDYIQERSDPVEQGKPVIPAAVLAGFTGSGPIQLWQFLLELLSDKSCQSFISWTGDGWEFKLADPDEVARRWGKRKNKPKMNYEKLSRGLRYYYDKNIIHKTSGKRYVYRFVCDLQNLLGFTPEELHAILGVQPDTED
The note with it: protein: recombinant; tags: N-terminal GST; dsDNA, one strand shown. A digest of the protocol: as §1

The next assay concerns the target T9, SPDEF (Homo sapiens, UniProt O95238 1-335).
T9 sequence: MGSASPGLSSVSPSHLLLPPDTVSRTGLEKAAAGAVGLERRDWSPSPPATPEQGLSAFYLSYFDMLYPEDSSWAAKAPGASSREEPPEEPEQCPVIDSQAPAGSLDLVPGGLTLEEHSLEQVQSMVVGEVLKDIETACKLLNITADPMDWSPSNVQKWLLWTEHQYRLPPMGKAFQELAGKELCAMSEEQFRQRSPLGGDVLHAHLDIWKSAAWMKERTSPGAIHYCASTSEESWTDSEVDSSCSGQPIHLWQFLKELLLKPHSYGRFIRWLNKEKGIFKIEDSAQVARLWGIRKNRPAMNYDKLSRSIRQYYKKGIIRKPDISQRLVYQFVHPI
The note with it: protein: recombinant; tags: N-terminal GST; dsDNA, one strand shown. A digest of the protocol: as §1

For the next assay, the target named is T10, ETV7 (Homo sapiens, UniProt Q9Y603 1-341).
T10 sequence: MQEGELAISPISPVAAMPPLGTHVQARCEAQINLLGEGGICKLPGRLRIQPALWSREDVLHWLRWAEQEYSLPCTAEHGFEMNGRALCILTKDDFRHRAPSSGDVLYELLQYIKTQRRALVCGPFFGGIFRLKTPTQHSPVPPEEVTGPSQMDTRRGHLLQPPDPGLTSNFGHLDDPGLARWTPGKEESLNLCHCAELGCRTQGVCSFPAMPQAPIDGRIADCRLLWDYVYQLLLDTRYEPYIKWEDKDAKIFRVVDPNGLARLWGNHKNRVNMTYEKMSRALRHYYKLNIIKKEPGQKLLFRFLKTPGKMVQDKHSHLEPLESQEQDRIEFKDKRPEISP
To be noted: protein: recombinant; tags: N-terminal GST; dsDNA, one strand shown. A digest of the protocol:
as §1

For the next assay, the target named is T11, ELF5 (Homo sapiens, UniProt Q9UKW6-2 1-255).
T11 sequence: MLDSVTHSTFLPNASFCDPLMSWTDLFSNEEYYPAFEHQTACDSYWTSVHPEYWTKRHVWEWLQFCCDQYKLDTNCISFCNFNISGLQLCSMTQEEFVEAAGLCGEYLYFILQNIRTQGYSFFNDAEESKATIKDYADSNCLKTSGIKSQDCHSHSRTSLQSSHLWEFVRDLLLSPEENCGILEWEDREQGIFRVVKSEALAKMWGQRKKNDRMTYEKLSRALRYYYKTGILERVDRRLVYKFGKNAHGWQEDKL
The note with it: protein: recombinant; tags: N-terminal GST; dsDNA, one strand shown. A digest of the protocol:
as §1

For the next assay, the target named is T12, ETV3 (Homo sapiens, UniProt P41162-2 1-143).
T12 sequence: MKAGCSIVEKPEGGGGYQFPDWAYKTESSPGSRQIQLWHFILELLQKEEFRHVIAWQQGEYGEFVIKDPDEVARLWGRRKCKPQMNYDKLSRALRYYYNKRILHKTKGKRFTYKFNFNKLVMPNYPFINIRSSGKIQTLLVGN
The note with it: protein: recombinant; tags: N-terminal GST; dsDNA, one strand shown. The method in brief: as §1

In the next assay the target is ETV6 (Homo sapiens, UniProt P41212 1-452). To be noted: protein: recombinant; tags: N-terminal GST; dsDNA, one strand shown. A digest of the protocol:
as §1

ETV6, sequence (P41212 whole entry): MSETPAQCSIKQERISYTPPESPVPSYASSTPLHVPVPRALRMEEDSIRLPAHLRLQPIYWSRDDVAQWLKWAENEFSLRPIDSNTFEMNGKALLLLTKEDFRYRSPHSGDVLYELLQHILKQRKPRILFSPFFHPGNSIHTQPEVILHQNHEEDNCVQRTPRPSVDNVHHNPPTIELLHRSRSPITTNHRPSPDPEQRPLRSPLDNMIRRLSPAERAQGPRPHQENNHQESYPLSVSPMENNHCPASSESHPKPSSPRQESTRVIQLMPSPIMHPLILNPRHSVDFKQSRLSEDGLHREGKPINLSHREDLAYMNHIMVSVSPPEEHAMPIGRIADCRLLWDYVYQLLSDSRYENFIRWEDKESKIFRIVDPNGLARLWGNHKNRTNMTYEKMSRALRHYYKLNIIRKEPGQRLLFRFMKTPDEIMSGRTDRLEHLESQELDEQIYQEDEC
ELF4, sequence (Q99607 whole entry): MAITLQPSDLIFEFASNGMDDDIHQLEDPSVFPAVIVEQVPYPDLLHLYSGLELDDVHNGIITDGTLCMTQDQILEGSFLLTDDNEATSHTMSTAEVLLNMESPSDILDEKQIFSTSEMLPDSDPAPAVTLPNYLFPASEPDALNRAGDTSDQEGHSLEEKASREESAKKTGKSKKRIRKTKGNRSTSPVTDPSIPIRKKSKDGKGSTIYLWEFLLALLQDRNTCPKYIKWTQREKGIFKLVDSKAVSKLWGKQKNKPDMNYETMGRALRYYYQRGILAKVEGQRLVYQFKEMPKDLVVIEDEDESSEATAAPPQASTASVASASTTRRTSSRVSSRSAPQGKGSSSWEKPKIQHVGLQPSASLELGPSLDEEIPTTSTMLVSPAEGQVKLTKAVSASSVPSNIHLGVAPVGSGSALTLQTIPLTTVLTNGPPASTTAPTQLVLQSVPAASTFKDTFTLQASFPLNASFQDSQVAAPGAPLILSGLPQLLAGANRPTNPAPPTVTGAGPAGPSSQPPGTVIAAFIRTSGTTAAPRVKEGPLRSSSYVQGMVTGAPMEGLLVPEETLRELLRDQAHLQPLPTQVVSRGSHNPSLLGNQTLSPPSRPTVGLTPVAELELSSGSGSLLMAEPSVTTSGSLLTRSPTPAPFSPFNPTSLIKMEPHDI
CRX, sequence (O43186 whole entry): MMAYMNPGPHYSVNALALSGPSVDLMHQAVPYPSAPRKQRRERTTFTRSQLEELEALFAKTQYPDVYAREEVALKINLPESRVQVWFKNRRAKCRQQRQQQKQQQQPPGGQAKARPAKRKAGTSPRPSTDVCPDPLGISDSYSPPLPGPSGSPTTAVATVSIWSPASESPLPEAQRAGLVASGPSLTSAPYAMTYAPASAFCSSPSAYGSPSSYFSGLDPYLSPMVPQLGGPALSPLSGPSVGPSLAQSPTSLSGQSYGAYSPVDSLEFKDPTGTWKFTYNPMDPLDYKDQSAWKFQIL

Regarding TAACTA, the binding signal in the assay with FEV is 1.25 fold enrichment (6-mer frequency, TF over GST control); with ETV5, 1.29 fold enrichment (6-mer frequency, TF over GST control); with HSF1, 1.51 fold enrichment (6-mer frequency, TF over GST control); with SPIC, 1.36 fold enrichment (6-mer frequency, TF over GST control); in the assay with ELF4 it was 1.48 fold enrichment (6-mer frequency, TF over GST control); in the assay with ELK4 it was 1.26 fold enrichment (6-mer frequency, TF over GST control). The binding signal with ETV2 is 1.49 fold enrichment (6-mer frequency, TF over GST control); in the assay with ELF3 it was 1.33 fold enrichment (6-mer frequency, TF over GST control); with CRX, 1.87 fold enrichment (6-mer frequency, TF over GST control); with ETV1, 1.24 fold enrichment (6-mer frequency, TF over GST control); with ERF, 1.38 fold enrichment (6-mer frequency, TF over GST control); in the assay with ETV3L it was 1.21 fold enrichment (6-mer frequency, TF over GST control). The binding signal was 1.4 fold enrichment (6-mer frequency, TF over GST control) with ETS2; 1.26 fold enrichment (6-mer frequency, TF over GST control) with SPDEF; 1.29 fold enrichment (6-mer frequency, TF over GST control) with ETV7; 1.3 fold enrichment (6-mer frequency, TF over GST control) with ELF5; 1.29 fold enrichment (6-mer frequency, TF over GST control) with ETV3; 1.36 fold enrichment (6-mer frequency, TF over GST control) in the assay with ETV6.
